{"source": "PubChem BioAssay AID504329", "about": "(Southern Research Specialized Biocontainment Screening …, 2011)", "note": "Hit rate of the full screen: of about 340,000 compounds, about 1,000 (0.29%) were called active. The list is a sample of the results. Results with a measured potency or affinity are listed apart. Values without a mark were called inactive. Rule as the data show it: inconclusive = inhibition above about 27% without an active follow-up result; inactive = below that.", "data": [{"experiment": "H1N1 influenza NS1A inhibitors, functional cell based assay (AID 504329)", "conditions": "percent inhibition, at 12.5 µM, active compounds read high", "units": {"inhibition": "%"}, "values": [{"compound": "c1ccc(-c2nn[nH]n2)nc1", "inhibition": -11.7}, {"compound": "c1ccc(-c2nc3ccccc3[nH]2)nc1", "inhibition": 13.8}, {"compound": "c1ccc(-c2nc(-c3ccccn3)nc(-c3ccccn3)n2)nc1", "inhibition": 7.93}, {"compound": "c1ccc(-c2cnc(-c3ccccc3)nn2)cc1", "inhibition": 10}, {"compound": "c1ccc(-c2ccncc2)nc1", "inhibition": -0.28}, {"compound": "Clc1ccc(-c2cnc3ccccc3n2)cc1", "inhibition": -9.76}, {"compound": "Clc1ccc(OCc2nc(-c3ccccn3)n[nH]2)cc1", "inhibition": 6.94}, {"compound": "c1ccc(-c2nnc(-c3ccccn3)s2)nc1", "inhibition": -1.25}, {"compound": "COc1ccc(C(C)=O)cc1CN(c1ccccc1OC)S(=O)(=O)c1cccs1", "inhibition": 13.1}, {"compound": "Cc1cc(C)nc(SCc2ccc(C(=O)N/N=C/c3ccco3)cc2)n1", "inhibition": -4.36}, {"compound": "CCCNS(=O)(=O)c1cccc(C(=O)NC2CCCc3ccccc32)c1", "note": "(centres undefined)", "inhibition": -1.43}, {"compound": "Cc1ccc(C)c(SCC(=O)NC2CCS(=O)(=O)C2)c1", "note": "(centres undefined)", "inhibition": -12.1}, {"compound": "CCCCCCCCNC(=O)c1cnccn1", "inhibition": -8.66}, {"compound": "c1cc(-c2n[nH]c(-c3ccncc3)n2)ccn1", "inhibition": -1.91}, {"compound": "c1ccc(-c2nc3ccccc3nc2-c2ccccn2)nc1", "inhibition": 0.35}, {"compound": "Nc1nc(N)nc(-c2ccccc2O)n1", "inhibition": 1.67}, {"compound": "CSc1nncc(-c2ccccc2)n1", "inhibition": -2.08}, {"compound": "c1ccc(-c2n[nH]c(-c3ccccn3)n2)cc1", "inhibition": -0.5}, {"compound": "c1ccc(-c2nc(-c3ccccn3)no2)cc1", "inhibition": -0.45}, {"compound": "c1ccc(-c2ccccn2)nc1", "inhibition": -0.49}, {"compound": "Nc1nc(N)nc(-c2ccccc2-c2nc(N)nc(N)n2)n1", "inhibition": 21.3}, {"compound": "CCN(CC)S(=O)(=O)c1ccc(N2CCOCC2)c(NC(=O)COc2ccccc2C)c1", "inhibition": -22.8}, {"compound": "CCc1nc2ccccc2n1Cc1cc(=O)n2cc(C)ccc2n1", "inhibition": -1.64}, {"compound": "CCOc1ccc(NC(=S)N2CCN(S(=O)(=O)c3ccccc3)CC2)cc1", "inhibition": 24.8}, {"compound": "CC(C)(C)c1nnc(N/N=C/c2ccccc2)n(N)c1=O", "inhibition": -3.79}, {"compound": "CC(C)(C)c1nnc(N/N=C/c2ccc(O)cc2)n(N)c1=O", "inhibition": 6.15}, {"compound": "CC(C)(C)c1nnc(N/N=C/c2ccc(Br)cc2)n(N)c1=O", "inhibition": -5.94}, {"compound": "CCc1nnc(N/N=C/c2cc(C)c(C)cc2C)n1N", "inhibition": -3.56}, {"compound": "Cc1nnc(N/N=C/c2ccccc2O)n1N", "inhibition": 9.93}, {"compound": "CCc1nnc(N/N=C/c2ccccc2F)n1N", "inhibition": -9}, {"compound": "Cc1ccc(CN2CCC(n3nccc3NC(=O)CCOc3ccccc3)CC2)cc1C", "inhibition": -4.94}, {"compound": "CCN1CCN(C(c2cc(OC)ccc2OC)c2nnnn2Cc2ccccc2)CC1", "note": "(centres undefined)", "inhibition": -5.45}, {"compound": "Cc1cn(CC(=O)NCc2ccc3c(c2)OCO3)c(=O)[nH]c1=O", "inhibition": 0.05}, {"compound": "Cc1ccc(C(=O)COC(=O)CNC(=O)c2cccs2)cc1C", "inhibition": 3.9}, {"compound": "Cc1ccc(CS(=O)Cc2ccc(C(=O)NCCc3ccccc3)o2)cc1", "note": "(centres undefined)", "inhibition": 3.5}, {"compound": "COc1ccc(N2CCN(C(=O)c3c(C)nn(-c4ccccc4)c3C)CC2)cc1", "inhibition": 1.11}, {"compound": "COc1ccc(C(=O)Nc2ccc(Cl)cc2C(=O)N2CCCC(C)C2)cc1OC", "note": "(centres undefined)", "inhibition": -10.1}, {"compound": "O=S1(=O)[C@H]2CC3O[C@]2(C[C@@H]3c2ccc(F)cc2)CN1Cc1ccc(Cl)cc1", "inhibition": -1.02}, {"compound": "COc1cc(C(=O)NC2CCN(Cc3nnnn3Cc3cccs3)CC2)cc(OC)c1OC", "inhibition": -19}, {"compound": "CCCNc1ncnc2onc(C)c12", "inhibition": -5.28}, {"compound": "Oc1cc(Nc2ccccc2)cc2cccnc12", "inhibition": 3.79}, {"compound": "Clc1cnc(Nc2cccnc2)c(Cl)c1", "inhibition": -6.41}, {"compound": "O=C(Nc1ccncc1)c1cc2ccccc2cc1O", "inhibition": -5.8}, {"compound": "Oc1cc(NCc2ccc(F)cc2)cc2cccnc12", "inhibition": -7.28}, {"compound": "Oc1cc(NCc2ccc(Cl)cc2)cc2cccnc12", "inhibition": -7.85}, {"compound": "c1ccc(-c2csc(Nc3cccnc3)n2)nc1", "inhibition": 14.1}, {"compound": "CC(=O)c1ccccc1OCC(O)CN1CCN(c2ccccn2)CC1", "note": "(centres undefined)", "inhibition": -18.6}, {"compound": "CCOc1ccccc1N(CC(=O)Nc1ccccc1C(=O)N1CCOCC1)S(C)(=O)=O", "inhibition": -12.1}, {"compound": "COC(=O)c1ccccc1NC(=O)Nc1cccnc1", "inhibition": -5.77}, {"compound": "CCOP(=O)(OCC)C(NC(=O)Nc1ccc(Cl)cc1)C(N)=O", "note": "(centres undefined)", "inhibition": -4.5}, {"compound": "COc1cccc2cc(C(=O)NCC3CCCO3)c(=O)oc12", "note": "(centres undefined)", "inhibition": 6.96}, {"compound": "COc1ccc(/C(O)=C2\\C(=O)C(=O)N(CCN3CCOCC3)C2c2ccccc2OC)cc1", "note": "(centres undefined)", "inhibition": -5.93}, {"compound": "CCc1cccc(NC(=O)CSCc2cc(=O)[nH][nH]2)c1", "inhibition": 4.49}, {"compound": "Cc1cnc(-n2c(=S)[nH]c3ccccc3c2=O)s1", "inhibition": -7.74}, {"compound": "O=C(NCc1cc(C(F)(F)F)ccc1F)C1CCC(=O)N(C2CC2)C1", "note": "(centres undefined)", "inhibition": -6.88}, {"compound": "Nc1ccc(N2CCN(c3ccc(F)cc3)CC2)cc1", "inhibition": -1.58}, {"compound": "CCN1CCN(c2ccc(N)cc2)CC1", "inhibition": 11.3}, {"compound": "N#Cc1ccc(C(=O)Nc2cc(C3CC3)nn2-c2ccccc2)cc1", "inhibition": -9.27}, {"compound": "CC[n+]1c(C)sc2c3ccsc3ccc21", "inhibition": 2.89}, {"compound": "Cn1c(SCC(=O)Nc2ccc(C(N)=O)cc2)nc2c(c1=O)SCC2", "inhibition": -1.68}, {"compound": "Oc1ccccc1N=Nc1ccccc1O", "inhibition": 21.9}, {"compound": "Oc1ccccc1N=N/C(=N/Nc1ccccc1O)c1ccccc1", "inhibition": -1.57}, {"compound": "CC(=O)NC1C(Oc2ccccc2C)OC2COC(c3ccco3)OC2C1O", "note": "(centres undefined)", "inhibition": -4.4}, {"compound": "Cc1ccn(CC(=O)N2CCCC(C(=O)c3cccc4ccccc34)C2)n1", "note": "(centres undefined)", "inhibition": 1.06}, {"compound": "Cc1ccc(N2CC(C(=O)N3CCC(C(=O)NCCCOC(C)C)CC3)CC2=O)cc1", "note": "(centres undefined)", "inhibition": -11.9}, {"compound": "Cc1ccccc1OCC(=O)N/N=C/c1cccc2cccnc12", "inhibition": 11.7}, {"compound": "COc1cccc(/C=N/NC(=O)COc2cccc3cccnc23)c1O", "inhibition": -3.74}, {"compound": "COc1ccc(OCC(=O)N/N=C/c2cccc3cccnc23)cc1", "inhibition": 27.8}, {"compound": "O=C(COc1ccc(F)cc1)N/N=C/c1cccc2cccnc12", "inhibition": -1.12}, {"compound": "Cc1ccc(C(F)(F)F)cc1NC(N)=S", "inhibition": 5.01}, {"compound": "Nn1cnnc1N/N=C/c1ccc(Cl)cc1Cl", "inhibition": -12.4}, {"compound": "COc1ccc(/C=N/Nc2nncn2N)cc1Br", "inhibition": 9.22}, {"compound": "Cc1ccc(N(C)S(=O)(=O)c2ccc3[nH]cc(C(=O)NCCCN4CCOCC4)c(=O)c3c2)cc1C", "inhibition": 4.79}, {"compound": "Cc1cc(=O)[nH]c(N/N=C/c2ccccc2C(F)(F)F)n1", "inhibition": -5.35}, {"compound": "Nc1ccc(N=Nc2ccccc2)c2ccccc12", "inhibition": -3.26}, {"compound": "Nc1ccc(N=Nc2ccccc2)c(N)n1", "inhibition": 18}, {"compound": "COCCn1c(CN2CC(C)CC(C)C2)nc2c1c(=O)n(C)c(=O)n2C", "note": "(centres undefined)", "inhibition": 3.18}, {"compound": "CN(C)c1ccc(/C=C/c2cc[n+](C)cc2)cc1", "inhibition": 7.63}, {"compound": "CC[n+]1c(/C=C/C=C/N(C(C)=O)c2ccccc2)sc2ccccc21", "inhibition": 25.6}, {"compound": "CN(C)c1ccc(/C=C/c2nc3ccccc3s2)cc1", "inhibition": -0.93}, {"compound": "CC[n+]1c(/C=C/N(C)c2ccccc2)sc2ccc(Cl)cc21", "inhibition": 0.72}, {"compound": "CCOc1nc(SCCOc2ccccc2)nc(N(C)C)n1", "inhibition": 21.4}, {"compound": "COc1ccc(NS(=O)(=O)c2cccc(C(=O)N/N=C(\\C)c3ccncc3)c2)cc1", "inhibition": -5.23}, {"compound": "O=Cc1ccc2ccc3cccnc3c2n1", "inhibition": 9.05}, {"compound": "Cc1ccc2ccc3ccc(C)nc3c2n1", "inhibition": -7.29}, {"compound": "Oc1c(Cl)cc(Cl)c2cccnc12", "inhibition": -14.4}, {"compound": "O=S1(=O)NC(=NCCc2ccccn2)c2ccccc21", "inhibition": -4.92}, {"compound": "Clc1cc2cccnc2c2ccccc12", "inhibition": -7.93}, {"compound": "Clc1ccc2ccc3cccnc3c2n1", "inhibition": -25.7}, {"compound": "c1cnc2c(c1)ccc1ncccc12", "inhibition": -2.85}, {"compound": "Cc1ccc2cccnc2c1N", "inhibition": -4.2}, {"compound": "CCc1cc(C(=O)N2CCCC(N3CCN(c4cccc(C(F)(F)F)c4)CC3)C2)n(C)n1", "note": "(centres undefined)", "inhibition": -0.25}, {"compound": "CCO/C=C/C(O)(CNC(=O)COc1ccccc1F)C(F)(F)F", "note": "(centres undefined)", "inhibition": -0.96}, {"compound": "Cc1ccc(S(=O)(=O)N2CCN(S(=O)(=O)N3CCC(C)CC3)CC2)cc1C", "inhibition": 2.71}, {"compound": "CC(=O)Nc1nnc(SCC(=O)N2CCc3ccccc32)s1", "inhibition": -6.4}, {"compound": "O=C(NNc1ccc(-c2csnn2)cc1)c1ccccc1C(F)(F)F", "inhibition": -23.8}, {"compound": "CC1=C(C(=O)Nc2cc(C(=O)N3CCN(c4cccc(C)c4C)CC3)ccc2C)SCCO1", "inhibition": 8.75}, {"compound": "O=C(NC1=C(Nc2ccc(Cl)cc2)C(=O)c2ccccc2C1=O)c1ccccc1", "inhibition": 12.2}, {"compound": "O=C(NC1=C(Nc2ccc(F)cc2)C(=O)c2ccccc2C1=O)c1ccc(Cl)cc1", "inhibition": -4.19}, {"compound": "CN(C1=C(NC(=O)c2ccccc2)C(=O)c2ccccc2C1=O)C1CCS(=O)(=O)C1", "note": "(centres undefined)", "inhibition": 4.18}, {"compound": "Cc1cccc(NC2=C(NC(=O)c3ccccc3)C(=O)c3ccccc3C2=O)c1", "inhibition": 28.6}, {"compound": "COc1ccc(NC(=O)CN2CCN(CC(=O)Nc3ccccc3Cl)CC2)cc1Cl", "inhibition": 3.53}, {"compound": "COc1cccc(CC(CC(=O)O)C(=O)Nc2cc(C)ccc2C)c1", "note": "(centres undefined)", "inhibition": 2.74}, {"compound": "CN1C(=O)/C(=C2\\SC(=S)N(NC(=O)c3cccnc3)C2=O)c2ccccc21", "inhibition": 6.82}]}]}
